The record followed here is PubChem BioAssay AID2314 (National Center for Advancing Translational Sciences (NCATS), 2010).

Screen size: about 300,000 compounds; about 37,000 (12%) were called active. Rule as the data show it: active = max response mostly above about 13% (no sharp cut-off); inactive = mostly below about 14%. The full list was thinned out, with actives kept by preference.

This assay can be described thus: Cycloheximide Counterscreen for Small Molecule Inhibitors of Shiga Toxin. Also: read at 38.3 µM for the half of the compounds with a filed dose; 0% is about no effect. The conditions noted are these: cell reporter, cycloheximide protein synthesis inhibition counterscreen; active compounds read high.
With `CCOc1ccc(/C=N/NC(=O)C(C)Sc2ccccn2)cc1OCC` (stereo not drawn), the max response is -2.71% (inactive).
For `Cc1ccc(N(C(=O)c2snc(C(N)=O)c2N)C(C(=O)NCC2CCCO2)c2c[nH]c3ccccc23)cc1` (stereo not drawn) the value was -1.6% (inactive).
As for `CCOc1ccc(CCNC(=O)Nc2ccccc2)cc1OCC`, the max response was 6.01% (inactive).
On to `O=C(CSc1ccccc1)Nc1nnc(/C=C/c2ccccc2)s1`, for which the max response is 0.905% (inactive).
For `O=C(C1CCN(S(=O)(=O)c2ccc(Br)s2)CC1)N1CCN(C2CCCCC2)CC1` the value was 3.94% (inactive).
For `O=C(Nc1cccc2cccnc12)C(F)(F)F` the value was -1.21% (inactive); for `Cc1ccc(NC(=S)Nc2ncccc2C)c(C)c1`, 42.7% (active); for `CC1C(=O)Nc2ccccc2N1C(=O)c1ccc(F)cc1F` (stereo not drawn), 1.08% (inactive).
With `N#Cc1nc(Cc2cccc3ccccc23)oc1NCc1ccc2c(c1)OCO2`, the max response was -2.28% (inactive).
Turning to `Nc1nnnn1/N=C/c1cccs1`, the max response was -4.55% (inactive).
For `O=C(Nc1ccc([N+](=O)[O-])cc1)C1(c2ccccc2)CCOCC1` the value was -3.32% (inactive).
With `O=C(c1ccc(S(=O)(=O)N2CCOCC2)cc1)N1CCN(c2ccccc2)CC1`, the max response is -2.23% (inactive).
Under `Cc1cc(C)cc(OCC(=O)NNC(=O)c2cc3ccccc3oc2=O)c1` stands 24.7% (active); under `O=C(COC(=O)c1c2c(nc3ccccc13)CCCC2)c1ccc(Br)s1`, 25% (active).
For `CC(=O)c1sc2nc(SCC(=O)N3CCCCC3)[nH]c(=O)c2c1C`, the max response is -3.21% (inactive).
Under `COc1cc(CCC(=O)Nc2ccncc2Cl)cc(OC)c1OC` stands -2.42% (inactive); under `O=c1ccc(-c2ccc(S(=O)(=O)Nc3ccccc3)o2)n[nH]1`, -12.6% (inactive); under `O=C(C1CC1)N1N=C(c2ccc(Br)cc2)CC1(O)C(F)(F)F` (stereo not drawn), -6.68% (inactive).
For `Cc1c(C(=O)N2CCCc3ccccc32)oc2ccccc12` the value was 18.8% (active).
For `CCc1ccccc1NC(=O)/C(=C/c1ccccc1)c1ccccc1`, the max response was 8.5% (inactive).
For `O=C(/C=C/c1ccco1)NC(=S)Nc1ccccc1Br` the value was 21% (active); for `CC(C)(C)C(=O)N(Cc1ccccc1)c1ccccn1`, 0.801% (inactive).
With `O=C(O)c1cc2c(cc1NC(=O)c1c(F)cccc1Cl)OCCCO2`, the max response is -4.07% (inactive).
For `O=C(CN(Cc1ccc(Br)cc1)S(=O)(=O)c1ccccc1)NCc1ccncc1`, the max response was -2.43% (inactive).
For `Cc1cc(Cl)c(S(=O)(=O)N(C)C)cc1OCC(N)=O` the value was 4.25% (inactive).
Regarding `O=C(CN(c1ccc2c(c1)OCCO2)S(=O)(=O)c1ccccc1)Nc1ccc2c(c1)OCO2`, the max response is 11.4% (inactive).
Under `COC(=O)c1ccc(CSc2nncn2C)cc1` stands 62.2% (active); under `O=C(CSc1ccsc1[N+](=O)[O-])N1CCCCC1`, 26.9% (inactive); under `Cc1ccc(C)c(S(=O)(=O)N2CCN(C(=O)Nc3ccccc3)CC2)c1`, -1.4% (inactive).
Under `O=C(COc1ccc(Cl)cc1)NC(=S)Nc1ccccc1N1CCOCC1` stands 1.2% (inactive); under `CCN(CC)CC(=O)Nc1sc2c(c1C(=O)c1ccccc1C)CCC2`, -2.82% (inactive).
As for `c1ccc2sc(C3CCCNC3)nc2c1` (stereo not drawn), the max response is 30.8% (active).
Consider `COC(=O)[C@H](Cc1ccccc1)NC(=O)N1CC(C)OC(C)C1` (stereo partly drawn), for which the max response was 0.915% (inactive).
With `O=C(CSc1nc(Nc2ccccc2)nc(N2CCOCC2)n1)Nc1cc(Cl)ccc1O`, the max response is 7.58% (inactive).
For `Cc1nc2cc(-c3ccc(F)cc3)nn2c(N2CCOCC2)c1C` the value was 16.4% (inactive).
As to `C/C(=N\NC(=O)Cc1ccc(F)cc1)c1ccc(F)cc1`, the max response was -1.95% (inactive).
On to `O=C(COc1ccccc1)N1CCc2ccccc2C1`, for which the max response was 28.7% (active).
For `Cc1ccccc1-c1nc(C#N)c(NCc2ccco2)o1` the value was 8.49% (inactive); for `COc1ccc(NC(=S)NCC2CCN(c3ccc(OC)cc3)C2)cc1` (stereo not drawn), 1.9% (inactive).
As for `O=C(Cc1cccs1)NCc1cccc(C(F)(F)F)c1`, the max response is 36.1% (active).
Consider `Cc1nonc1NC(=O)c1ccccc1Br`, for which the max response is 6.09% (inactive).
On to `CC(=O)NNC1=Nc2ccccc2N(C)C(C)C1` (stereo not drawn), for which the max response was -2.23% (inactive).
Under `CCOc1cc(/C=N/O)ccc1OCc1ccccc1F` stands 30.7% (active); under `O=C(CCNC(=O)C1CCN(S(=O)(=O)c2ccccc2)CC1)NC1CC1`, 11.4% (inactive).
Under `COc1ccccc1C(=O)N1C(CC(=O)Nc2ccccc2C)C(=O)NC2CCCCC21` (stereo not drawn) stands -3.1% (inactive); under `O=CN1CCN(C(=O)c2ccc(Br)o2)CC1`, 1.29% (inactive); under `COc1ccc(/C=N/Nc2nc(-c3ccc(C)cc3)c(C#N)c(=O)[nH]2)cc1`, -2.53% (inactive).
`N#Cc1ccc(-c2nc3cc(C#N)c(C#N)cc3nc2-c2ccccc2)cc1C#N`: the max response was 18.4% (inactive).
Under `COc1ccc(C(=O)COC(=O)c2ccc3ccccc3n2)cc1` stands 20.4% (active); under `CCSc1nsc(NC(=O)Nc2ccccc2OC)n1`, 29.3% (active).
In the case of `S=C(NCCCc1ccccc1)Nc1ccc(Br)cc1`, the max response is 9.21% (inactive).
For the compound `CC(NCc1nc2ccccc2n1C)C12CC3CC(CC(C3)C1)C2` (stereo not drawn), the max response is -1.92% (inactive).
For `c1coc(CNc2ncnc3ccccc23)c1`, the max response is -1.39% (inactive).
Turning to `CC(=O)Cn1ncc(N2CCOCC2)c(Br)c1=O`, the max response was 8.19% (inactive).
For `CC(C)(C)SCCSC1=CC(=O)CC(c2ccccc2)C1` (stereo not drawn), the max response is 48.7% (active).
For `COc1nc(-c2ccc(Cl)cc2)ccc1-c1noc(-c2cccs2)n1` the value was -1.17% (inactive); for `CCOC(=O)c1c(-c2ccccc2)oc2cc(Br)c(O)c(C=O)c12`, 5.72% (inactive); for `COc1cccc(NC(=O)COc2cc(C)cc3oc(=O)cc(C)c23)c1`, -6.8% (inactive).
Under `Cc1cc(Cl)nc(NC(=O)Nc2cccc(Cl)c2)n1` stands 19.5% (active).
For `COc1ccc(-c2noc(COc3ccc(Cl)c(C)c3)n2)cc1`, the max response was 8.61% (inactive).
As for `Fc1cccc(CSc2nnc3ccc(-c4ccncc4)nn23)c1`, the max response was 2.07% (inactive).
For `CC(C)c1ccc(NC(=S)NC2CC3C=CC2C3)cc1` (stereo not drawn), the max response is 51.4% (active).
As for `COc1ccc(N(CC(=O)NC2CCCCC2)C(=O)CNC(=O)c2ccco2)c(OC)c1`, the max response is 1.11% (inactive).
Under `Cc1nn(C)cc1/C=C1\CCC/C(=C\c2cn(C)nc2C)C1=O` stands 18.2% (active); under `CC(=O)N1CCCc2cc(S(=O)(=O)N3CCCC(C(=O)NCc4ccc(Cl)cc4)C3)ccc21` (stereo not drawn), -1.26% (inactive); under `CSc1nnc(-c2ccc(C(F)(F)F)cn2)o1`, 15.3% (active).
Under `Cc1ccc(C(=O)Nc2ccccc2C(=O)NC2CCCCC2)cc1S(=O)(=O)N1CCOCC1` stands 12% (inactive); under `Nc1nonc1-n1nnc(C(=O)N/N=C/c2ccc(Cl)cc2)c1-c1ccc2c(c1)OCO2`, -1.92% (inactive).
As to `COc1ccc(-n2nnc3c(=O)n(CC(=O)OCc4ccccc4)cnc32)cc1`, the max response is 0.544% (inactive).
Under `O=C(NCCc1nnc2ccc(SCC(=O)N3CCOCC3)nn12)c1ccccc1` stands -4.07% (inactive); under `COc1ccc(OC)c(S(=O)(=O)N(C)CC(=O)N2CCN(c3ccccc3)CC2)c1`, 6.23% (inactive).
In the case of `Cc1cccc(N(C(=O)Cc2cccs2)C(C(=O)NCc2ccco2)c2ccncc2)c1` (stereo not drawn), the max response was 7.8% (inactive).
Turning to `O=C(NCCc1ccccc1)C1CCC(Cn2c(=O)c3ccccc3n(Cc3cccnc3)c2=O)CC1` (stereo not drawn), the max response is -1.63% (inactive).
Take `O=C(NC1CCCC1)C(c1ccco1)N(C(=O)c1csnn1)c1ccccc1` (stereo not drawn): the max response is -5.09% (inactive).
For the compound `C=CCn1c(SCc2ccc(Cl)c(Cl)c2)nnc1C(CO)NC(=O)c1ccc(OC)cc1` (stereo not drawn), the max response is 3.34% (inactive).
In the case of `CCOC(=O)Nc1ccc(NC(=O)OCC)cc1`, the max response was 38.2% (active).
Under `COc1ccc(NC(=O)c2cc3nc(-c4ccccc4)cc(C)n3n2)cc1OC` stands -3.85% (inactive); under `O=C(O)c1cc([N+](=O)[O-])c(Nc2cccc3ccccc23)c([N+](=O)[O-])c1`, -2.68% (inactive); under `COCCNC(=O)/C(C#N)=C/c1nc(N(C)C)n(-c2ccc(F)cc2)c1Cl`, 6.45% (inactive).
Consider `Cc1ccc(NC(=O)CN2CCC(C(N)=O)CC2)cc1[N+](=O)[O-]`, for which the max response was 15.7% (active).
Under `CCCCN1C(=O)C(C)=C(C)C1OCCc1ccc(OC)c(OC)c1` (stereo not drawn) stands -1.75% (inactive).
Take `COc1ccc(N(Cc2cc3ccc(C)cc3[nH]c2=O)S(=O)(=O)c2ccccc2)cc1`: the max response was 0.769% (inactive).
Under `Cc1ccc2nc(-c3cccc(Br)c3)cc(C(=O)Nn3cnnc3)c2c1` stands 7.61% (inactive); under `CC(=O)c1cccc(NC(=O)C2CCN(C(=O)c3ccccc3Cl)CC2)c1`, -2.1% (inactive).
In the case of `CC1(C)Cc2ccccc2/C(=C/C(=O)c2ccccc2)N1`, the max response was 4.21% (inactive).
Turning to `O=C(Nc1cccc(CCc2ccccn2)c1)c1ccc(Cl)cc1`, the max response was 11% (inactive).
As for `CCOc1ccc(C(CC(=O)O)NC(=O)Cc2ccccc2)cc1OC` (stereo not drawn), the max response is -1.44% (inactive).
Take `COc1ccccc1C1CCN(c2ccc([N+](=O)[O-])cn2)CC1`: the max response was 4.09% (inactive).
With `CC(C)c1ccc(Nc2nnc(SCC(=O)c3nnc(-c4ccccc4)o3)s2)cc1`, the max response was 23.6% (active).
Under `CCO[C@H]1OC(C(=O)Nc2ccccc2)=C[C@@H](C2CC2)[C@@H]1CCCO` stands -1.4% (inactive).
For `CCC(=O)Nc1ccc(Nc2nc(Cl)nc(Nc3ccc(NC(=O)CC)cc3)n2)cc1` the value was -3.17% (inactive).
On to `CC(=O)NC(CC(=O)Nc1cccc(S(=O)(=O)N2CCCC2)c1)c1ccccc1` (stereo not drawn), for which the max response was -2.18% (inactive).
`CCOC(=O)c1ccc(NC(=O)c2cccnc2)cc1`: the max response is 38.1% (active).
